For orientation: inhibition means the drop in the measured response relative to a control, in per cent.

Out of some 220,000 compounds screened, about 2,000 (0.91%) were called active. Another 2% or so got no clear call; they are omitted. These entries were drawn from the full list. Results with a measured potency or affinity are listed apart. Unmarked numbers belong to inactive results. Cut-off read from the data, not from the text of the source: inconclusive = inhibition above about 80% without an active follow-up result; inactive = below that; test concentration not stated here.

Experimental findings from PubChem BioAssay AID1626 (SRMLSC, 2009) are described below.

This assay can be described thus: M. tuberculosis H37Rv growth inhibitors, H37Rv strain (AID 1626).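 Note: bacteria incubated seven days before Alamar blue readout; 0% = bacteria only wells and 100% = bacteria with antibiotic wells.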 Conditions: stronger effect = higher value, concentration not given here.
`Cn1c(N)c(C(=O)COC(=O)C2CC(=O)N(Cc3ccccc3)C2)c(=O)n(C)c1=O` (centres undefined): the inhibition was 0.39%.
Take `CC(C)(C)Nc1nc(SCC(=O)Nc2ccccc2)nc(N2CCOCC2)n1`: the inhibition is -1.07%.
Consider `O=C(Nc1ccccc1)c1ccn[nH]1`, for which the inhibition is -7.96%.
As to `COc1ccccc1CNc1ncnc2cc(Cl)ccc12`, the inhibition was -2.22%.
With `CC(C)N1CCC(N2CCN(C/C=C/c3ccccc3)CC2CCO)CC1` (centres undefined), the inhibition was -1.35%.
Turning to `Cc1ccc(C(c2nnnn2C(C)(C)C)N2CCN(C3CCCC3)CC2)cc1` (centres undefined), the inhibition was -4.57%.
Under `Cc1cc(C)c(-c2cc(NC(=O)CSc3nncn3C)n(-c3ccccc3)n2)cc1C` stands 5.63%; under `CCOC(=O)C1=C(CC)Nc2ccccc2N=C1NC(=O)Nc1ccccc1OC`, 5.38%.
With `CCOC(=O)C1=C(CC)Nc2ccccc2N=C1NC(=O)c1cc(S(=O)(=O)N(C)C)ccc1Cl`, the inhibition was 5.31%.
For `Cc1ccc(SCc2cc(=O)[nH]c(/N=C(\N)Nc3cccc4ccccc34)n2)cc1`, the inhibition is 2.6%.
As for `CC1(C)CC(=O)C2=C(C1)NC1=C(C(=O)c3ccccc31)C2c1cccnc1` (centres undefined), the inhibition is 11.2%.
`CC1(C)CC(=O)C2=C(C1)NC1=C(C(=O)c3ccccc31)C2c1ccccc1` (centres undefined): the inhibition was 14.8%.
As to `COc1cc(C2C3=C(CC(C)(C)CC3=O)NC3=C2C(=O)c2ccccc23)ccc1O` (centres undefined), the inhibition was 2.3%.
For `CC1(C)CC(=O)C2=C(C1)NC1=C(C(=O)c3ccccc31)C2c1ccc(Cl)cc1` (centres undefined), the inhibition is 44.9%.
Turning to `CC1(C)CC(=O)C2=C(C1)NC1=C(C(=O)c3ccccc31)C2c1ccc(O)cc1` (centres undefined), the inhibition was 7.92%.
Consider `Cc1ccc(C2C3=C(CC(C)(C)CC3=O)NC3=C2C(=O)c2ccccc23)cc1` (centres undefined), for which the inhibition was 9.84%.
For the molecule `CCN(CC)S(=O)(=O)c1cccc(C(=O)N/N=C2\CCCC(=O)C2)c1`, the inhibition is -9.95%.
With `CCNc1nc(SCCOc2ccc(Br)cc2)nc(N(C)C)n1`, the inhibition is -0.8%.
Regarding `Cc1nn(C)c(C)c1S(=O)(=O)N1CCC(C(=O)NCCC2=CCCCC2)CC1`, the inhibition was -9.44%.
Under `Cc1ccc(C)c(-c2cc(C(=O)Nc3cccc(C(=O)O)c3)c3ccccc3n2)c1` stands 2.58%.
Take `COc1ccc(/C=C/C2=NN(Cc3ccccc3)C(=O)CC2)cc1`: the inhibition was -0.13%.
Consider `Cc1cc(N2CCN(C)CC2)nc(-c2ccccc2O)n1`, for which the inhibition is -1.49%.
On to `Cc1cccc(OCC(=O)Nc2cccc(-c3nnc(-c4ccccc4)o3)c2)c1C`, for which the inhibition is 3.74%.
Take `O=C(Nc1ccc(-c2nc3cc(Cl)ccc3c(=O)o2)cc1)c1ccco1`: the inhibition was 9.67%.
For `O=C(Nc1ccc2nc(-c3ccccc3)oc2c1)c1ccco1`, the inhibition was -2.22%.
In the case of `CC(C)C(=O)Nc1cccc(-c2nc3ccccc3c(=O)o2)c1`, the inhibition is 0.23%.
In the case of `COc1ccc(-c2nc3ccccc3c(=O)o2)cc1OC`, the inhibition was 12.4%.
The figure for `O=C(COc1ccccc1)Nc1cccc(-c2nnc(-c3ccccc3)o2)c1` is 14.9%.
Turning to `CCOc1ccc(-c2nc3ccccc3c(=O)o2)cc1`, the inhibition is 3.93%.
As for `CCC(=O)Nc1ccc(-c2nnc(-c3ccccc3)o2)cc1`, the inhibition is 5.07%.
In the case of `O=C1CC(c2ccc(Br)cc2)NC(c2ccc(Br)cc2)C1c1ccccc1` (centres undefined), the inhibition was 15.2%.
As to `Nc1cc(-c2ccccc2)nn1S(=O)(=O)c1ccc(Br)cc1`, the inhibition is 12.3%.
Consider `COc1cc(SC)ccc1C(=O)Nc1ccc(C)cc1C`, for which the inhibition was 2.28%.
`Cc1onc(-c2ccccc2)c1C(=O)N1CCN(C)CC1`: the inhibition is -7.83%.
`Cc1cc(C(=O)N/N=C2\CC(=O)c3ccccc32)c(C)n1-c1ccccc1`: the inhibition is -0.53%.
Regarding `COc1ccc(/C=N/NC(=O)CC2N=C(Cc3ccccc3)NNC2=O)cc1OC` (centres undefined), the inhibition was -1.24%.
On to `O=C(Oc1c(Cl)cc(Cl)c2ccccc12)N1CCCCC1`, for which the inhibition is 11.7%.
Turning to `NC(=O)CCC(NC(=O)c1ccc(Cl)cc1)C(=O)O` (centres undefined), the inhibition is 2.33%.
Turning to `COc1ccc(NC(=O)CCN2C(=O)[C@@H]3[C@H](C2=O)[C@H]2C=C[C@@H]3C2)cc1`, the inhibition was -1.56%.
The figure for `CC(=O)Nc1cccc(-c2nc3ccccc3c(=O)o2)c1` is 9.37%; for `O=C1C2C3C=CC(C3)C2C(=O)N1c1ccc(-c2nc3ccccc3o2)cc1` (centres undefined) it is 0.58%; for `COc1ccc(-c2nc3ccccc3c(=O)o2)cc1` it is 11.6%.
For the molecule `CCCC(=O)Nc1cccc(-c2nc3ccccc3o2)c1`, the inhibition is 5.23%.
As for `CC(C)(C)C(=O)Nc1cccc(-c2nc3ccccc3c(=O)o2)c1`, the inhibition was 70.7%.
In the case of `O=C(Nc1ccc(-c2nc3ccccc3o2)cc1)c1ccc(N2C(=O)C3C4C=CC(C4)C3C2=O)cc1` (centres undefined), the inhibition is 3.15%.
On to `COc1ccc(C2C(Oc3ccccc3)C(=O)N2c2ccc(C)c(C)c2)cc1OC` (centres undefined), for which the inhibition is 4.9%.
As for `Fc1ccc(CNC(=S)NC2CCCC2)cc1`, the inhibition is 2.21%.
On to `CCc1cc(C(=O)OC)c(NC(=O)CC2SC(N)=NC2=O)s1` (centres undefined), for which the inhibition was 3.51%.
Consider `CC(=O)N1CCN(c2ccc(N=Cc3c(O)n(-c4ccc(Cl)cc4)c(=O)[nH]c3=O)cc2)CC1`, for which the inhibition was -7.57%.
On to `COc1ccccc1CCc1nnc(CCC(=O)NC(C)Cc2cccc(C)n2)o1` (centres undefined), for which the inhibition was -7.73%.
The figure for `COc1cc(/C=C2\SC(=N)N(c3ccc(F)cc3)C2=O)ccc1O` is 7.97%; for `COc1ccc(/C=C2\SC(=N)N(c3ccc(F)cc3)C2=O)cc1OC` it is -3.05%; for `CCOc1cc(/C=C2\SC(=N)N(c3nonc3N)C2=O)ccc1OCC(N)=O` it is 4%.
With `CCOc1cc(/C=C2\SC(=N)N(c3nonc3N)C2=O)ccc1OCCN1CCOCC1`, the inhibition was 4.53%.
With `CCN1C(c2ccccc2)=C(c2ccccc2)S/C1=C\C=C1/SC(=S)N(C)C1=O`, the inhibition was 3.07%.
Turning to `Cc1cccnc1-n1c(CN2C(=O)c3ccccc3C2=O)nc2ccccc2c1=O`, the inhibition was -3.32%.
Turning to `CCOC(=O)c1c(CSC(=N)N)n(C)c2cc(Br)c(OC(C)=O)cc12`, the inhibition was 1.34%.
With `CCOC(=O)c1c(CSC(=N)N)n(-c2ccccc2)c2cc(Br)c(OC(C)=O)cc12`, the inhibition was -0.53%.
Turning to `O=C(CN=C1NS(=O)(=O)c2ccccc21)OCC(=O)c1cc(F)ccc1F`, the inhibition was -7.99%.
Under `Clc1ccccc1-c1nnc2sc(CCc3ccccc3)nn12` stands 5.64%; under `c1ccc(OCc2nn3c(-c4ccncc4)nnc3s2)cc1`, -8.19%; under `c1csc(Cc2nn3c(-c4ccncc4)nnc3s2)c1`, -11.8%.
With `c1coc(-c2nnc3sc(Cc4cccs4)nn23)c1`, the inhibition was -0.74%.
`c1ccc(-c2nnc3sc(Cc4cccs4)nn23)cc1`: the inhibition was 15.9%.
The figure for `C1CCC(c2nn3c(-c4n[nH]c5c4CCC5)nnc3s2)CC1` is 9.35%.
For the molecule `c1ccc(CCc2nn3c(-c4ccncc4)nnc3s2)cc1`, the inhibition was -0.85%.
As for `c1ccc(OCc2nn3c(-c4ccccn4)nnc3s2)cc1`, the inhibition is -10.6%.
Take `O=C(OCc1nc2ccccc2s1)c1cnccn1`: the inhibition is -4.85%.
As to `O=C(c1ccc(=O)[nH]n1)N1CCc2ccccc2C1`, the inhibition is 5.26%.
The figure for `COC(=O)CCSCC(=O)Nc1nnc(C)s1` is -2.82%; for `CCN(CC)C(=O)CSc1nnc(-c2ccc(F)cc2)n1N` it is 3.27%.
For `CC(=O)Oc1ccc(C(=O)Nc2cccc(C(=O)c3cccc(NC(=O)c4ccc(OC(C)=O)cc4)c3)c2)cc1`, the inhibition is 74.4%.
The figure for `COC1=CC(=O)CC(C)C12Oc1cc(OC)cc(OC)c1C2=O` (centres undefined) is -7.12%.
The figure for `COCCNC(=O)/C(C#N)=C\c1ccc(CNS(=O)(=O)c2ccccc2)o1` is -0.59%.
Take `O=C1c2ccccc2C(O)(c2ncc[nH]2)N1CCc1ccccc1` (centres undefined): the inhibition is -2.48%.
`Clc1nc(NCc2ccco2)nc(N2CCCCC2)n1`: the inhibition was 5.51%.
Regarding `OCCNc1nc(N2CCN(Cc3ccccc3)CC2)nc2ccccc12`, the inhibition is -8.82%.
With `c1ccc(CNc2nc(NCc3ccco3)nc(N3CCOCC3)n2)cc1`, the inhibition was 10.6%.
The figure for `COc1ccccc1Nc1nc(NCc2ccco2)c2ccccc2n1` is 83.7%; for `OCCN1CCN(c2nc(NCc3ccco3)c3ccccc3n2)CC1` it is -2.39%.
Take `c1ccc2c(NCC3CCCO3)nc(N3CCCCC3)nc2c1` (centres undefined): the inhibition is 1.41%.
As to `CCOCCCNC(=O)c1cc2c(=O)n3cccc(C)c3nc2n1C`, the inhibition is 1.27%.
On to `c1ccc(-c2ncc3c(ccc4ccccc43)n2)cc1`, for which the inhibition is 4.61%.
For `CCOc1ncccc1C(=O)Nc1ccccc1C(=O)NCc1ccc2c(c1)OCO2`, the inhibition was -0.12%.
As for `Cc1ccccc1Nc1nc(N)nc(CSc2nnc(C)n2C)n1`, the inhibition was 3.87%.
As for `CCOC(=O)C1=C(C)Nc2nc3ccccc3n2C1c1ccccc1` (centres undefined), the inhibition is -9.7%.
Take `Cc1cccc(C2N=C(N)Nc3nc4ccccc4n32)c1` (centres undefined): the inhibition is -9.29%.
`NC1=NC(c2ccc(Cl)cc2)n2c(nc3ccccc32)N1` (centres undefined): the inhibition was 4.44%.
The figure for `CCn1c2ccccc2c2cc(C3N=C(N)Nc4nc5ccccc5n43)ccc21` (centres undefined) is -6.84%.
In the case of `NC1=NC(c2ccccc2Cl)n2c(nc3ccccc32)N1` (centres undefined), the inhibition is 7.21%.
As for `Cc1ccc(C2N=C(N)Nc3nc4ccccc4n32)cc1` (centres undefined), the inhibition was -6.16%.
Take `O=C1C2C3CCC(C3NCc3ccccc3)C2C(=O)N1Cc1ccccc1` (centres undefined): the inhibition was -0.18%.
In the case of `OC(CSc1ccc(F)cc1)CN1CCN(c2ccccc2)CC1` (centres undefined), the inhibition was 2.78%.
The figure for `Cc1nc(-c2nc(-c3c(C(=O)NNC(=O)Nc4ccccc4)noc3C)cs2)cs1` is 1.03%.
